Screening results as filed in PubChem.
Sampled rows, rich in hits. Any-hit rate of the full collection: about 5.5%.
MBNL1 CUG block – MBNL1-poly(CUG) RNA binding inhibition. TR-FRET MBNL1-His/biotin-(CUG)12 binding, 665/545 ratio. Potency, µM (top dose mostly 57.5 µM), for inactives: at the top dose activity change, negative = inhibition, actives largely listed as inhibitors. hit rate 0.036% among 280,000. AID 2675; active = well fitted inhibition curve with a large enough effect in the signal ratio, with a control signal flat, not every such curve was filed as active; inconclusive = small, poorly fitted or top-dose-only effect, or effect the other way, or a change in a side signal; inactive = no such curve, though single readings can be large or run the other way; the % refers to the signal ratio; note: potency is the fitted concentration of half-maximal effect; % is set by controls: 0 for no effect and ±100 for the full control effect
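MBNL1-His + Biotin-(CUG)12, cpd titration 92 nM–58 uM; Tb anti-His Ab 0.055 ng/ul, SA-XL665 5 nM (final); 60 min RT; ratiometric 665/545 nm, Ex 340 nm; normalized to buffer and full-complex controls.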
Six1-Eya2 blk – blocks human Six1 binding to Eya2; Q15475+O00167; AlphaScreen GST-Six1/His-Eya2 binding, biochemical; hits give low values; hit rate 0.56% among 360,000; activity change, % (concentration not given with the values); in the data active = activity change below about -65%; inconclusive = mostly about -30% to -63%; note: % is set by controls: 0 for no effect and ±100 for the full control effect
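Six1/Eya2 binding was read as AlphaScreen signal after compounds were pinned into GST-Six1 plus His-tagged Eya2 (5X stock 250/500 nM) in pH 8.0 Tris/NaCl/TCEP buffer, beads added, then incubated 1 h, 37 C, dark.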
Gal4-VP16 FLuc – inhibits Gal4-VP16 luciferase reporter, ROR gamma counter-screen; Potency, µM (doses to about 53.6 µM), inactives show at the top dose activity, negative = inhibition, actives largely listed as inhibitors; hit rate 3.5% among 310,000; Drosophila S2 Gal4-VP16 UAS-luciferase, luminescence, 20 h; AID 2546;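 note: Gal4-VP16 expression switched on by copper sulfate through the metallothionein promoter; potency is the fitted concentration of half-maximal effect; % is set by controls: 0 for no effect and ±100 for the full control effect; nearly all actives have a fitted effect of over 50% in size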
RORg inh – blocks mouse ROR gamma transcriptional activity. P51450. Drosophila S2 Gal4-RORgamma UAS-luciferase reporter, 20 h. Potency, µM (highest dose often 53.6 µM), for inactives: at the top dose activity change, negative = inhibition, hits mostly inhibitors. hit rate 5.4% among 310,000; note: potency is the fitted concentration of half-maximal effect; % is set by controls: 0 for no effect and ±100 for the full control effect; nearly all actives have a fitted effect of over 60% in size
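A Gal4/UAS one-hybrid system in insect cells: metallothionein-promoter Gal4–ROR gamma fusion plus Photinus luciferase reporter. Copper sulfate 700 uM final, 20 hr ambient incubation, luminescent detection after 10 min with reagent.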
CtBP-E1A inh – CtBP/E1A binding inhibition. AID 651724. hit rate 0.49% among 340,000. activity change, % (concentration not given with the values). AlphaScreen GST-E1A/His-CtBP binding, 1536-well; hits give low values; in the data active = activity change below about -65%; inconclusive = mostly about -30% to -63%; note: % is set by controls: 0 for no effect and ±100 for the full control effect
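GST-E1A and His-tagged CtBP (125 nM each as 5X stock) were preincubated with pin-transferred compound for 2 h at 37 °C in the dark, then glutathione donor and nickel acceptor beads were added for 1 h before AlphaScreen reading.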
CBFb RUNX1 block – blocks binding between human CBF-beta and RUNX1. Potency, µM (top dose mostly 59.8 µM), inactives show top-dose activity, negative = inhibition, hits mostly inhibitors. AID 1477. AlphaScreen CBFb-His/RUNX1-biotin binding, biochemical. 230,000 tested, under 10 active; note: % of control where 0% means no effect
Target sequence (Q01196 whole entry, looked up): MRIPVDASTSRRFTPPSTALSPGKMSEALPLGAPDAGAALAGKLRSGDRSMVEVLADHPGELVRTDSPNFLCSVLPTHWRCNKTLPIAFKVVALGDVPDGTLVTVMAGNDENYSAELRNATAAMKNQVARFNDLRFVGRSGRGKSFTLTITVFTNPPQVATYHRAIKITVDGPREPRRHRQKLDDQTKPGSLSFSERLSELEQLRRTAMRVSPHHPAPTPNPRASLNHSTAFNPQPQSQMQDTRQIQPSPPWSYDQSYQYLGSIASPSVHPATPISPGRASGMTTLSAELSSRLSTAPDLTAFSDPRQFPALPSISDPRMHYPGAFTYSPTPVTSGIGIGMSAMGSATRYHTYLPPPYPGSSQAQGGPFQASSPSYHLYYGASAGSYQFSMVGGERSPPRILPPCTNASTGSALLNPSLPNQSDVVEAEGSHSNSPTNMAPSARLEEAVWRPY
Target sequence (Q13951 whole entry, looked up): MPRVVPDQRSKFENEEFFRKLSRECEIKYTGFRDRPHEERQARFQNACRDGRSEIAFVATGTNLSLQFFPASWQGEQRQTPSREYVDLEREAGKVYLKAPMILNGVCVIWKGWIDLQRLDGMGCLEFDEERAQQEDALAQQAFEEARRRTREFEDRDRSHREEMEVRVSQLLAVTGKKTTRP
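CBF-beta (His) and RUNX1 (biotin), 30 nM each; 20 min preassociation; + compound, 15 min; + beads 50 ng each (Ni, streptavidin), 90 min; RT; AlphaScreen read.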
Active calls of the source: *; ? = inconclusive; / = no result shown; [ ] = dose if it differs, or a comment. Unless noted, calls come from the whole dose curve; as a rule, active = well fitted curve in the direction sought with a large enough effect; inconclusive = small, poorly fitted or top-dose-only effect, or another doubt; inactive = no such curve, though single readings can be large; an effect the other way counts as inactive or inconclusive.

SMILES | MBNL1 CUG block | Six1-Eya2 blk | Gal4-VP16 FLuc | RORg inh | CtBP-E1A inh | CBFb RUNX1 block
CC(=O)c1cccc(NC(=S)NC2CC2)c1 | -20% | 3 | -4% | -18% | -3 | -5%
Cc1ccc2c(c1)COc1c3ccc(C(=O)NCC4CC4)cc3nn1-2 | ? | -16 | -24% | -39% | / | 12%
COc1ccccc1NC(=S)Nc1ccccc1F | ? | -2 | ? | ? | 6 | 14%
CCOc1cc2[nH]c(=S)n(CCOC)c(=O)c2cc1OCC | 2% | -2 | 8.9µM* | 2.8µM* | 1 | 9%
CS(=O)(=O)N1CCC2(CCN(C(c3ccccc3)c3ccccc3)CC2)CC1 | / | / | -7% | -2% | / | /
Cc1cccc(C(C(=O)NCc2ccc(F)cc2)N(C(=O)c2csnn2)C2CC2)c1 (centres undefined) | -7% | -3 | -5% | -10% | -1 | /
O=Cc1ccc(O)c2ncccc12 | 24% | -74* | 0.56µM* | 1µM* | -67* | /
CC(C)CN1C(=O)C(=O)N(CC(=O)N(C)CC(=O)Nc2ccc(Cl)c(C(F)(F)F)c2)C1=O | / | 0 | / | / | -10 | /
CCOC(=O)C1=CN(Cc2cccc(F)c2)S(=O)(=O)N(C)C1CCc1ccccc1 (centres undefined) | / | 32 | / | / | 13 | /
COc1ccc(CC(N)c2csc(Nc3cc(NCCCO)ncn3)n2)cc1 (centres undefined) | / | -91* | / | / | -93* | /
CC(C)(C)C(=O)Oc1ccc(S(=O)(=O)Nc2ccccc2C(=O)NCC(=O)O)cc1 | / | / | 3% | 6% | / | /
O=C(N/N=C/c1ccc(-c2ccccc2[N+](=O)[O-])o1)[C@H]1C[C@@H]1c1ccccc1 | ? | ? | 11µM* | ? | ? | -3%
CCCCNc1c2c(nc3c(-c4ccccc4)c(C)nn13)CCC2 | 10% | -8 | 1% | -4% | 1 | -10%
CC(=O)OCC(NC(=O)C(COCc1ccccc1)NC(=O)OC(C)(C)C)C1OC(n2ccc(=O)[nH]c2=O)C(OC(C)=O)C1OC(C)=O (centres undefined) | / | / | 3% | 14% | / | -5%
COc1cc(/C=N/NC(=O)c2sc(N)c(C#N)c2C)cc(Br)c1O | ? | -67* | 1% | ? | -77* | -1%
COc1cccc(CC(=O)OCC(=O)Nc2nnc(-c3ccccc3)o2)c1 | / | ? | / | / | -26 | /
O[C@@H]1COC2[C@@H](O)CO[C@@H]21 (some centres undefined) | / | / | -2% | -11% | / | 15%
O=C(NC1=NCCS1)c1sc2cc(Cl)cc(Cl)c2c1Cl | 4% | -6 | ? | 6.3µM* | -5 | 1%
Cn1c(SCc2ccccc2F)nc2cccnc21 | -1% | 7 | 8% | -24% | 2 | 4%
CC(C)(C)n1nnnc1C(c1ccc(C(F)(F)F)cc1)N(Cc1ccccc1)Cc1ccco1 (centres undefined) | 1% | -6 | 4µM* | 6.3µM* | -1 | 3%
CCOc1cc(NC(=S)Nc2cccc(C)c2)c(OCC)cc1NC(=O)CC(C)C | 10% | -7 | 20µM* | 6.3µM* | -8 | -15%
CC(CCN1CCN(CCO)CC1)c1ccccc1 (centres undefined) | 0% | -2 | 3% | 2.8µM* | / | /
O=C(Nc1ccccc1C(=O)N/N=C/c1ccco1)c1ccc(F)cc1 | 16%[11.5 µM] | -1 | 5µM* | 1.1µM* | -9 | 0%
C=CCOc1ccc(C(=O)Nc2ncn[nH]2)cc1 | -5% | 0 | -11% | 11µM* | / | /
COc1ccc(C(=O)N/N=C/c2ccc(OC)c(OS(=O)(=O)c3ccccc3)c2)cc1 | 0% | -26 | 2% | 17% | -25 | 0%
SMILES | MBNL1 CUG block | Six1-Eya2 blk | Gal4-VP16 FLuc | RORg inh | CtBP-E1A inh | CBFb RUNX1 block
Nc1nc2c(nc(Sc3ccc(Cl)cc3)n2C2OC(CO)C(O)C2O)c(=O)[nH]1 (centres undefined) | / | / | -1% | 0% | / | /
Cc1cc(=O)n2[nH]c(-c3ccc(C(C)(C)C)cc3)cc2n1 | 0% | 1 | 22µM* | ? | 6 | 4%
Nc1nc2c(ncn2[C@@H]2O[C@H](CNC(=O)[C@H](N)C3CCCCC3)[C@@H](O)[C@H]2O)c(=O)[nH]1 | / | 21 | / | / | -1 | /
CCN(CC)C(=O)c1[nH]cnc1C(=O)N[C@@H](Cc1ccccc1)C(=O)OCc1ccccc1 | 9% | -4 | ? | 14µM* | 3 | -4%
COc1cc(C=O)ccc1OCc1ccccc1Br | -12% | 3 | 11µM* | 10µM* | 21 | ?
CCNC(=S)NNC(=O)Nc1ccccc1 | 1% | 2 | 5% | -35% | 7 | 3%
C=CCNC(=S)N/N=C/c1ccc(C)cc1C | 3% | -13 | ? | 0.45µM* | -12 | 3%
Clc1ccc(-c2nnc(NC3=NCCCCC3)o2)cc1 | -2% | 2 | 8.9µM* | 6.3µM* | 5 | 5%
CCNC(=O)C1(C)CCCN(Cc2cccc3c2OCCO3)C1 (centres undefined) | / | 4 | / | / | -13 | /
COC(=O)N/N=C/c1cc([N+](=O)[O-])cc(Br)c1O | ? | -8 | ? | 11µM* | 9 | 5%
COc1ccc(-c2oc3c(OC)c(OC)c(OC)c(O)c3c(=O)c2OC)cc1OC | ? | -21 | ? | 11µM* | -20 | 26%
O=C(c1ccccc1)N1CCN(C(=O)c2ccccc2)c2ccccc21 | / | 2 | / | / | 0 | /
COC(=O)[C@@]1(Cc2ccc(F)cc2)[C@@H]2C(=CC(=O)[C@H]2CC(=O)C(=O)N2CCCC2)CN1C(=O)c1ccccc1 | / | / | ? | 14µM* | / | -2%
COc1ccc(C(NC(=O)c2cccnc2)c2cc(Cl)c3cccnc3c2O)cc1OC (centres undefined) | 10% | -91* | 4µM* | 2µM* | -92* | -30%
CCCn1c(NC(=O)c2ccc(Br)cc2)nc2ccccc21 | 31% | 3 | 1.3µM* | 1µM* | 3 | 3%
CC1=CC(C)(C)Nc2ccc(OC(=O)CCN3C(=O)c4ccccc4C3=O)cc21 | 3% | -3 | 5.6µM* | ? | 3 | -20%
Cc1cc(SCNC(=O)c2ccccc2)nc(C(C)C)n1 | 7% | -4 | ? | 13µM* | 8 | 9%
Cc1ccnc(NC(=O)Cc2ccc(-c3ccccc3)cc2)c1 | 15% | 9 | ? | 11µM* | -4 | /
NC(=S)N/N=C\c1ccccc1OCc1ccccc1 | 12% | -1 | 3.5µM* | 2.2µM* | -12 | -18%
Cc1ccc(-c2n[nH]c(=S)n2/N=C/c2ccncc2)cc1 | 7% | 2 | ? | 11µM* | / | 6%
O=C(N/N=C/c1ccco1)C1CC1(c1ccccc1)c1ccccc1 (centres undefined) | -11% | -11 | ? | 0.35µM* | 5 | -27%
COc1ccc(OC)c(NC(=O)COC(=O)COc2ccc(Nc3ccccc3)cc2)c1 | / | -22 | / | / | -2 | /
